# PubChem BioAssay (NCATS)
# Several values for one entry are separate records, joined by “and”; a condition that tells them apart may be missing. Equal entries are not always repeated. Values without a mark were called inactive. Records with an inconclusive call do not appear. Activity calls are given as the source filed them. Unless noted, calls follow the shape of the dose curve; as a rule, active = well fitted curve in the direction sought with a large enough effect; inconclusive = small, poorly fitted or top-dose-only effect, or another doubt; inactive = no such curve, though single readings can be large; an effect the other way counts as inactive or inconclusive.
# Experiments:
# Tov-21-G = experiment: Primary qHTS to identify gynecologic anti-cancer compounds using libraries of approved drugs and bioactive compounds (AID 1345084); details: Gynecologic cancer cell panel viability, ATPlite luminescence, 48 h; series mostly up to 57.5 µM; also: nearly all actives have a fitted effect of over 55% in size; also: potency is read from the fitted curve at half-maximal effect
# Summary of the method: (§1)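 ATP-based viability (ATPlite), 1,000 cells/well, 16 h pre-incubation, 48 h compound at 37 C, 5% CO2, 15 min RT before read.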
# Tov112D = experiment: as above; details: Gynecologic cancer cell panel viability, ATPlite luminescence, 48 h; series mostly up to 57.5 µM
# Summary of the method: as §1
# [1] = Drug repurposing screens with cells derived from glioblastoma tumor samples (AID 1345199); details: GBM patient neurospheres viability, ATP luminescence, 48 h; also: nearly all actives have a fitted effect of over 40% in size; also: potency is read from the fitted curve at half-maximal effect; as to activity, negative = cell killing: % is scaled to controls: 0 for no effect and ±100 for the full control effect
# Summary of the method: (§2)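 Primary testing used CD133+ neurospheres from four GBM patients, seven concentrations, 48 h exposure and ATP-based viability; confirmation added three slower-growing patient lines.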
# astro = experiment: as above; details: viability, ATP luminescence, 48 h; series mostly up to 45.9 µM
# Summary of the method: as §2
# [2] = target: Nuclear receptor subfamily 1 group I member 2 (Rattus norvegicus) (UniProt Q9R1A7); experiment: qHTS assay for small molecule activators of the rat pregnane X receptor (rPXR) signaling pathway (AID 651751; call rule not given here; also: 0% is about no effect); details: rPXR reporter cells, luciferase (One-Glo), 24 h
# [3] = qHTS assay for small molecule activators of the human pregnane X receptor (PXR) signaling pathway (AID 720659; call rule not given here; also: 0% is about no effect)
# [4] = at 45.9 µM (top of the series), tumour line B
# [5] = at 45.9 µM (top of the series), tumour line D
# [6] = at 46.1 µM (top of the series), tumour line C
# [7] = at 46 µM (top of the series), tumour line A
# [8] = at 20 µM (top of the series), tumour line C
# Chain of Nuclear receptor subfamily 1 group I member 2 (Rattus norvegicus) (Q9R1A7 whole entry, looked up): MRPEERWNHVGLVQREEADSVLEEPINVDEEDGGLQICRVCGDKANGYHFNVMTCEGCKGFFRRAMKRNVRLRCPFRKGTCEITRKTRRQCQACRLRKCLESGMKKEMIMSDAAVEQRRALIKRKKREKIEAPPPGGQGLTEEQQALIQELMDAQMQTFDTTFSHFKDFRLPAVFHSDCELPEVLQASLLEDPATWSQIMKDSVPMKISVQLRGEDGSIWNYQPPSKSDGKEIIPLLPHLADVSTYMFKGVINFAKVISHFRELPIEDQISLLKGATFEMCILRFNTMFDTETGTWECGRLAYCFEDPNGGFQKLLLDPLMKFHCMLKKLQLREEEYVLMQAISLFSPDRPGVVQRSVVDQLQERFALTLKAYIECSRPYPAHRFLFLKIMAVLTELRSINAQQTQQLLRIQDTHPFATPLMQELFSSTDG
compound,measurement,setting,value
Nc1ccc(O)c(C(=O)O)c1,Potency,Tov-21-G,inactive
same,Potency,Tov112D,inactive
same,"activity, negative = cell killing",[1]; [4],-12.4%
same,"activity, negative = cell killing",[1]; [5],5.07%
same,"activity, negative = cell killing",[1]; [6],2.81%
same,Potency,astro,inactive
same,max response,[2],-0.0122% and -1.86%
same,outcome,[3],inactive
N=C1N=C(N)c2cc3ccccc3cc21,Potency,Tov-21-G,35.5 µM (active)
same,Potency,astro,39.8 µM (active)
O=C(O)/C=C\C(=O)O,Potency,Tov-21-G,inactive
same,Potency,Tov112D,inactive
same,max response,[2],4.35%
same,outcome,[3],inactive
O=c1[nH]c2ccccc2n1CCCN1CCN(C(c2ccccc2)c2ccccc2)CC1,Potency,Tov112D,inactive
O=C(O)c1ccccc1Nc1cccc(C(F)(F)F)c1,Potency,Tov-21-G,inactive
same,Potency,Tov112D,inactive
same,"activity, negative = cell killing",[1]; [4],-9.13%
same,"activity, negative = cell killing",[1]; [5],-1.02%
same,"activity, negative = cell killing",[1]; [7],-4.14%
same,"activity, negative = cell killing",[1]; [6],-6.5%
same,max response,[2],1.7%
same,outcome,[3],inactive
Cc1cc(O)c2ccccc2c1O,Potency,Tov112D,inactive
same,"activity, negative = cell killing",[1]; [6],5.51%
same,Potency,[1]; tumour line A,35.5 µM (active)
COc1ccc(-c2cc(=S)ss2)cc1,Potency,Tov-21-G,inactive
same,Potency,Tov112D,inactive
same,"activity, negative = cell killing",[1]; [4],-21.5%
same,"activity, negative = cell killing",[1]; [5],-22.3%
same,"activity, negative = cell killing",[1]; [6],-27.4%
same,Potency,astro,inactive
O=C(Nc1ccc(C(=O)O)c(O)c1)c1ccccc1,Potency,Tov-21-G,inactive
same,Potency,Tov112D,inactive
same,"activity, negative = cell killing",[1]; [4],-14.9%
same,"activity, negative = cell killing",[1]; [5],-3.46%
same,"activity, negative = cell killing",[1]; [6],-18.9%
same,Potency,astro,inactive
CCCCC1C(=O)N(c2ccccc2)N(c2ccc(O)cc2)C1=O (stereo not given),Potency,Tov112D,22.4 µM (active)
same,"activity, negative = cell killing",[1]; [8],-14.9%
same,Potency,[1]; tumour line A,7.94 µM (active)
O=C1CN(/N=C/c2ccc([N+](=O)[O-])o2)C(=O)N1,Potency,Tov-21-G,inactive
same,Potency,Tov112D,inactive
same,"activity, negative = cell killing",[1]; [4],-5.05%
same,"activity, negative = cell killing",[1]; [5],-3.4%
same,"activity, negative = cell killing",[1]; [7],-24.2%
same,"activity, negative = cell killing",[1]; [6],-8.71%
same,max response,[2],-1.4%
same,outcome,[3],inactive
CN(C)CCn1nnnc1SCC1=C(C(=O)O)N2C(=O)[C@@H](NC(=O)Cc3csc(N)n3)[C@H]2SC1,Potency,Tov-21-G,inactive
same,Potency,Tov112D,inactive
same,"activity, negative = cell killing",[1]; [8],7.42%
same,"activity, negative = cell killing","[1]; at 21.2 µM (top of the series), tumour line B",-1.03%
same,"activity, negative = cell killing","[1]; at 21.2 µM (top of the series), tumour line D",-12.5%
same,Potency,astro,inactive
Cc1ccc(O)c(-n2nc3ccccc3n2)c1,Potency,Tov-21-G,inactive
same,Potency,Tov112D,inactive
same,"activity, negative = cell killing",[1]; [4],-17.2%
same,"activity, negative = cell killing",[1]; [5],-17.5%
same,"activity, negative = cell killing",[1]; [6],-2.87%
same,Potency,astro,inactive
Nc1ccc([N+](=O)[O-])cc1O,Potency,Tov-21-G,inactive
same,Potency,Tov112D,inactive
same,max response,[2],-5.85% and -4.85%
same,outcome,[3],inactive
CC1(C)S[C@@H]2[C@H](NC(=O)[C@H](N)c3ccccc3)C(=O)N2[C@H]1C(=O)O,Potency,Tov-21-G,inactive
same,Potency,Tov112D,inactive
same,"activity, negative = cell killing",[1]; [4],-7.71%
same,"activity, negative = cell killing",[1]; [5],10.7%
same,"activity, negative = cell killing",[1]; [6],12.5%
same,max response,[2],-3.75%
same,outcome,[3],inactive
COc1cccc2c1C(=O)c1c(O)c3c(c(O)c1C2=O)C[C@@](O)(C(=O)CO)C[C@@H]3O[C@H]1C[C@H](N)[C@H](O[C@@H]2CCCCO2)[C@H](C)O1,Potency,Tov112D,1.58 µM (active)
same,Potency,astro,12.6 µM (active)
NCCO,Potency,Tov-21-G,inactive
same,Potency,Tov112D,inactive
same,"activity, negative = cell killing","[1]; at 91.6 µM (top of the series), tumour line B",-4.71%
same,"activity, negative = cell killing","[1]; at 91.6 µM (top of the series), tumour line D",-21.3%
same,"activity, negative = cell killing","[1]; at 99.2 µM (top of the series), tumour line C",-29.9%
same,Potency,astro,inactive
same,max response,[2],-4.55%
same,outcome,[3],inactive
C/C(=N\O)c1ccc(OCC(=O)N2CCCCC2)cc1,Potency,Tov112D,inactive
COc1cc(CNC(=O)CCCC/C=C/C(C)C)ccc1O,Potency,Tov-21-G,inactive
same,Potency,Tov112D,inactive
same,"activity, negative = cell killing",[1]; [4],-4.61%
same,"activity, negative = cell killing",[1]; [5],-7.09%
same,"activity, negative = cell killing",[1]; [6],17.4%
same,Potency,[1]; tumour line A,11.2 µM (active)
same,max response,[2],0.324% and -3.76%
